Data on 7 molecules can be found in ChEMBL document CHEMBL1961873, “Compounds: GSK PKIS; Assays: Nanosyn kinase panel” (2012).

Assay [1] deals with High affinity nerve growth factor receptor (Homo sapiens) (UniProt P04629). The note with it: at 1 µM.
Assay [2] concerns the target BDNF/NT-3 growth factors receptor (Homo sapiens) (UniProt Q16620). The note with it: at 0.1 µM.
Assay [3] shares this target. The note with it: at 1 µM.
Assay [4] has as its target NT-3 growth factor receptor (Homo sapiens) (UniProt Q16288). Conditions: at 0.1 µM.
Assay [5] shares this target. The note with it: at 1 µM.
In assay [6] the target is T1, Tyrosine-protein kinase TXK (Homo sapiens) (UniProt P42681).
T1 sequence (whole entry): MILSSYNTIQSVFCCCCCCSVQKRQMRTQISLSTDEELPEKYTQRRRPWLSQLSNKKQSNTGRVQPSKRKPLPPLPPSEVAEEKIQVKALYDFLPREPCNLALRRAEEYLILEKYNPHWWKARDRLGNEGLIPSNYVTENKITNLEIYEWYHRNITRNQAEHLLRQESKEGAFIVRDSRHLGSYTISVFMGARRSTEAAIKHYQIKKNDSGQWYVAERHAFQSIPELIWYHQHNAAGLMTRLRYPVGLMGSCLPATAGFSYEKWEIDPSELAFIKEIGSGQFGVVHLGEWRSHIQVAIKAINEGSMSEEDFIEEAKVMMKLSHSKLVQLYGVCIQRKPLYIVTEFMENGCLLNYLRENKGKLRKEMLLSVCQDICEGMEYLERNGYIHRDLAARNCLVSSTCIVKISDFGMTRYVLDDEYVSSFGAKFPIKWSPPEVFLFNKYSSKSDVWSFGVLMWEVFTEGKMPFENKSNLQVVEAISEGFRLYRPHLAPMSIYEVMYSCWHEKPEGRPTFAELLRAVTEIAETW
Conditions: at 0.1 µM.

Assay [7] deals with T1, Tyrosine-protein kinase TXK (Homo sapiens). The note with it: at 1 µM.
Assay [8] concerns the target Non-receptor tyrosine-protein kinase TYK2 (Homo sapiens) (UniProt P29597). Conditions: at 0.1 µM.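 Also: each value is a mean of the inhibition readings.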
For assay [9], the target named is T2, Dual specificity protein kinase TTK (Homo sapiens) (UniProt P33981).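 Also: reported figures are mean TTK inhibition at 1 µM.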
T2 sequence (whole entry): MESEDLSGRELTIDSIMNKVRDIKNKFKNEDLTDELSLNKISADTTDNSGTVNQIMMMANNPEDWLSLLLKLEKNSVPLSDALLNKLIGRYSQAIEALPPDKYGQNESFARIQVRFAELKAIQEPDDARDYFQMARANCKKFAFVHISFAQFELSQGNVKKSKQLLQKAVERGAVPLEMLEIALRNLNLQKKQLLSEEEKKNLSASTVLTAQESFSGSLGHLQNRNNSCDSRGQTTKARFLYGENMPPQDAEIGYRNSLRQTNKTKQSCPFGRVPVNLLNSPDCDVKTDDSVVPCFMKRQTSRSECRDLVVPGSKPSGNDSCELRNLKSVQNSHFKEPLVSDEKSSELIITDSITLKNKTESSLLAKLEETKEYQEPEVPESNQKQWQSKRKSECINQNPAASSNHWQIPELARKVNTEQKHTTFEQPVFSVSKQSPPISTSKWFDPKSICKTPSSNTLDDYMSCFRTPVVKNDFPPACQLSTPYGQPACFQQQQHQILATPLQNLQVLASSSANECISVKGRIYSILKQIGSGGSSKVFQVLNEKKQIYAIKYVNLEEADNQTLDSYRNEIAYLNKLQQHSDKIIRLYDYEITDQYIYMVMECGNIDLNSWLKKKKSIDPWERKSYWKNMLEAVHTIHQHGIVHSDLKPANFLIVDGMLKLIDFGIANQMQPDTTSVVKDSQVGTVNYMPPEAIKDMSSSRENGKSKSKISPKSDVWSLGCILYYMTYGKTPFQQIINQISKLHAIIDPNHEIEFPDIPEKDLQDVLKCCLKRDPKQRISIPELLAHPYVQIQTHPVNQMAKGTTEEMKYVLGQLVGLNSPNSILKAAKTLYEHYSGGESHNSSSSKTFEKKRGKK
Conditions: at 1 µM.

Assay [10] concerns the target T3, Aurora kinase A (Homo sapiens) (UniProt O14965).
T3 sequence (whole entry): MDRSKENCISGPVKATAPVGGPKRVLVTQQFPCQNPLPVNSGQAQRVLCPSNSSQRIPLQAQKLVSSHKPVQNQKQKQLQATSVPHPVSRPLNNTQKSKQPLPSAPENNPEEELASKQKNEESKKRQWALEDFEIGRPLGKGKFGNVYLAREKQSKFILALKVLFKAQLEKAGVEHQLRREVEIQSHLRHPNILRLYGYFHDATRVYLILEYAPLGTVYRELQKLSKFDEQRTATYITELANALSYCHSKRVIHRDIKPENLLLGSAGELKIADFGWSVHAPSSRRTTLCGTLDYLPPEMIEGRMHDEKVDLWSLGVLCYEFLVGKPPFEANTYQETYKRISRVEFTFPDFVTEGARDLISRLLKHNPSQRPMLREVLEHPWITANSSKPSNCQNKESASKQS
The note with it: at 0.1 µM.

Assay [11] concerns the target T3, Aurora kinase A (Homo sapiens). The note with it: at 1 µM.
Assay [12] deals with Aurora kinase B (Homo sapiens) (UniProt Q96GD4). Conditions: at 0.1 µM.
Sequence of Aurora kinase B (Homo sapiens) (Q96GD4 whole entry): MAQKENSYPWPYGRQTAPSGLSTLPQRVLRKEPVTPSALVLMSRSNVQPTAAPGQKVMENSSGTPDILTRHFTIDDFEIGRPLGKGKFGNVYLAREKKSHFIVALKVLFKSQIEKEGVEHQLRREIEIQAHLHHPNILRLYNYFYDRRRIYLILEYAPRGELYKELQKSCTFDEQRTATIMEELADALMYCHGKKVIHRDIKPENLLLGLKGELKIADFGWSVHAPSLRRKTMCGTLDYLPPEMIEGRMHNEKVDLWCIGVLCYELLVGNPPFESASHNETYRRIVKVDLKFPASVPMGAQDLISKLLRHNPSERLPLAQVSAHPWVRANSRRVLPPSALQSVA
For assay [13] the target is unchanged. The note with it: at 1 µM.
Assay [14] has as its target T4, Aurora kinase C (Homo sapiens) (UniProt Q9UQB9).
T4 sequence (whole entry): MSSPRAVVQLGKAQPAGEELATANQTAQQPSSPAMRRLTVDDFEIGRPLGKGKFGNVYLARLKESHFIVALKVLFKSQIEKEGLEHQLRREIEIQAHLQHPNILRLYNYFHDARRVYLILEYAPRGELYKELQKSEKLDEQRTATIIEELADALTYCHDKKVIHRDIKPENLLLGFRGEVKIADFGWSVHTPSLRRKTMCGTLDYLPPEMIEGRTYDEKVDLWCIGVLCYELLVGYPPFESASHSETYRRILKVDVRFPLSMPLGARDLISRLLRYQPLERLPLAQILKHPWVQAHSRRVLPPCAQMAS
Conditions: at 0.1 µM.

In assay [15] the target is T4, Aurora kinase C (Homo sapiens). Conditions: at 1 µM.
The target in assay [16] is Serine/threonine-protein kinase 10 (Homo sapiens) (UniProt O94804). Conditions: at 0.1 µM.
Sequence of Serine/threonine-protein kinase 10 (Homo sapiens) (O94804 whole entry, looked up): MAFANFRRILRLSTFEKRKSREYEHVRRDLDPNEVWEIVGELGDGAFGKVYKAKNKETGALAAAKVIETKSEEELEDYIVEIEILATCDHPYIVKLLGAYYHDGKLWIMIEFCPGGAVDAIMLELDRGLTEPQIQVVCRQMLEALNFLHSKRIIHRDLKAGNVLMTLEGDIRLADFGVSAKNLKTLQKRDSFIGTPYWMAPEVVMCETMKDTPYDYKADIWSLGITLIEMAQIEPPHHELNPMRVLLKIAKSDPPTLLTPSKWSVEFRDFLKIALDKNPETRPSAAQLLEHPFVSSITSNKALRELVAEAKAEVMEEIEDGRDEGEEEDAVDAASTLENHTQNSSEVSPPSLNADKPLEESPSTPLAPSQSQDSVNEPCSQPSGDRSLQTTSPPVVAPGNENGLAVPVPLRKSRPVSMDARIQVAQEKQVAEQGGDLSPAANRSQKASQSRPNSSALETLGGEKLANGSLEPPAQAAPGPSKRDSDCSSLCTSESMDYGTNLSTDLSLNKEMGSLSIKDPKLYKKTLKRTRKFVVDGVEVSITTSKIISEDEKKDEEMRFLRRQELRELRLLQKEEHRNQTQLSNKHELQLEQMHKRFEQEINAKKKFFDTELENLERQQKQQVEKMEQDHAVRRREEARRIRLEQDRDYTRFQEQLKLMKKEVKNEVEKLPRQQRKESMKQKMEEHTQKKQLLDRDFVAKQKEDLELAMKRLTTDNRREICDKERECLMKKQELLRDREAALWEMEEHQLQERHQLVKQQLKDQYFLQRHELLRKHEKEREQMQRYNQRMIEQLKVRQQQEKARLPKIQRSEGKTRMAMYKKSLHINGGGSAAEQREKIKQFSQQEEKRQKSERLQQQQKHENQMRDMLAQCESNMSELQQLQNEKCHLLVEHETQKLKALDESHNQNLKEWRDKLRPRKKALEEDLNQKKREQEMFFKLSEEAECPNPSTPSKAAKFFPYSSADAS
For assay [17] the target is unchanged. Conditions: at 1 µM.
Assay [18] addresses T5, Mitogen-activated protein kinase kinase kinase kinase 2 (Homo sapiens) (UniProt Q12851).
T5 sequence (whole entry): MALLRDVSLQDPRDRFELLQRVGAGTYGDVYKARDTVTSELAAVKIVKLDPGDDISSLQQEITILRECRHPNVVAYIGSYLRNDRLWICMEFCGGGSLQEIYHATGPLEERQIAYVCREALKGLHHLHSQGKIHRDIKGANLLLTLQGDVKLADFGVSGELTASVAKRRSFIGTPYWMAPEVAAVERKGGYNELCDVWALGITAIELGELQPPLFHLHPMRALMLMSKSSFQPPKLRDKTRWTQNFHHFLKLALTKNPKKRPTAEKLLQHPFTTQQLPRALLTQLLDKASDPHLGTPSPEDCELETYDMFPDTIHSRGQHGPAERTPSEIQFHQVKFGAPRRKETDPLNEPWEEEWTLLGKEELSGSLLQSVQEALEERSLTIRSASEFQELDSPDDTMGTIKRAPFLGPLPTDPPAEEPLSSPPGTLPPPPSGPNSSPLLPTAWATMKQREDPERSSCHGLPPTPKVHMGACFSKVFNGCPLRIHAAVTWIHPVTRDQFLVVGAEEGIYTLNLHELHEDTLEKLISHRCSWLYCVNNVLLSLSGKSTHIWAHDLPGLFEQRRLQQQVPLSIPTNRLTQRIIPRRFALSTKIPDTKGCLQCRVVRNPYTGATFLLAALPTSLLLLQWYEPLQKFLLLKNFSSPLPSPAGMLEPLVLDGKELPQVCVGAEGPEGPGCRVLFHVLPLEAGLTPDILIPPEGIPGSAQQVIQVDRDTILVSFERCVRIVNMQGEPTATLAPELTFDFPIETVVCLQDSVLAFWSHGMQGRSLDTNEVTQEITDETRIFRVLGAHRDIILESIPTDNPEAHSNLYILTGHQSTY
The note with it: at 0.1 µM.

Assay [19] concerns the target T5, Mitogen-activated protein kinase kinase kinase kinase 2 (Homo sapiens). Conditions: at 1 µM.
For assay [20], the target named is Mitogen-activated protein kinase kinase kinase kinase 4 (Homo sapiens) (UniProt O95819). The note with it: at 0.1 µM.
Sequence of Mitogen-activated protein kinase kinase kinase kinase 4 (Homo sapiens) (O95819 2-1239 limits assumed): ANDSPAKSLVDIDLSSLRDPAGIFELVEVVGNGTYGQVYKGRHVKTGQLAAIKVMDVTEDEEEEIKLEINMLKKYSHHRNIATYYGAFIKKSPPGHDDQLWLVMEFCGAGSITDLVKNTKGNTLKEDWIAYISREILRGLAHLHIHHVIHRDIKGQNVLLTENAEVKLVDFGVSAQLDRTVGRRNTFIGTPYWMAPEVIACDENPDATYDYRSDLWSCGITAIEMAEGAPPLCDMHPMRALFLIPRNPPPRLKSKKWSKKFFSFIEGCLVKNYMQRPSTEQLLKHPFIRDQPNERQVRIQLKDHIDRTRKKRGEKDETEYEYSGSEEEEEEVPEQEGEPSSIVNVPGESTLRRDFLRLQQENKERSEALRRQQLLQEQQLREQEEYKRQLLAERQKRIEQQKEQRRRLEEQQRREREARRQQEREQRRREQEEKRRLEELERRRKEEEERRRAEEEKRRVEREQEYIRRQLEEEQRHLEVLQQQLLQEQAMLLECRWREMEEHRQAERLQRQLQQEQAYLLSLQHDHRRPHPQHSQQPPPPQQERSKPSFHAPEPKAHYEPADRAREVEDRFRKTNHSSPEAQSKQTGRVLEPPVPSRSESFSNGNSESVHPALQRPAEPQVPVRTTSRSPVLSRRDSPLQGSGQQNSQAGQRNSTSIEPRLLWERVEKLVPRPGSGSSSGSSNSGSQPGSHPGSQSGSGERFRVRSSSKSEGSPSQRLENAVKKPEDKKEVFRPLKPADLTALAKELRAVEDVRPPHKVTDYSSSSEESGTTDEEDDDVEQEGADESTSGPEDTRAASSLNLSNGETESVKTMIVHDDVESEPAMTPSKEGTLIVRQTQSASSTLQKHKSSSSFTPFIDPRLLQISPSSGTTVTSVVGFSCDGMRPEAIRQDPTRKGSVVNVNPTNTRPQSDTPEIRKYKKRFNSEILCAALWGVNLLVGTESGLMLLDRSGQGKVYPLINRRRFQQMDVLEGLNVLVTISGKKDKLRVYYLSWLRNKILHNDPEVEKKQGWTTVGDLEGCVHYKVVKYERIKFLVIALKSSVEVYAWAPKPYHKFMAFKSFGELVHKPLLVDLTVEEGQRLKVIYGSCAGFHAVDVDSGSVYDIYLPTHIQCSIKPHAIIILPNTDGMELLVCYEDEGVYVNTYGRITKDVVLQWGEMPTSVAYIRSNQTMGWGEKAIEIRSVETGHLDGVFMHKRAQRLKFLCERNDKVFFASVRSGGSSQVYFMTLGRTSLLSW

Sequence of BDNF/NT-3 growth factors receptor (Homo sapiens) (Q16620 32-822 limits assumed): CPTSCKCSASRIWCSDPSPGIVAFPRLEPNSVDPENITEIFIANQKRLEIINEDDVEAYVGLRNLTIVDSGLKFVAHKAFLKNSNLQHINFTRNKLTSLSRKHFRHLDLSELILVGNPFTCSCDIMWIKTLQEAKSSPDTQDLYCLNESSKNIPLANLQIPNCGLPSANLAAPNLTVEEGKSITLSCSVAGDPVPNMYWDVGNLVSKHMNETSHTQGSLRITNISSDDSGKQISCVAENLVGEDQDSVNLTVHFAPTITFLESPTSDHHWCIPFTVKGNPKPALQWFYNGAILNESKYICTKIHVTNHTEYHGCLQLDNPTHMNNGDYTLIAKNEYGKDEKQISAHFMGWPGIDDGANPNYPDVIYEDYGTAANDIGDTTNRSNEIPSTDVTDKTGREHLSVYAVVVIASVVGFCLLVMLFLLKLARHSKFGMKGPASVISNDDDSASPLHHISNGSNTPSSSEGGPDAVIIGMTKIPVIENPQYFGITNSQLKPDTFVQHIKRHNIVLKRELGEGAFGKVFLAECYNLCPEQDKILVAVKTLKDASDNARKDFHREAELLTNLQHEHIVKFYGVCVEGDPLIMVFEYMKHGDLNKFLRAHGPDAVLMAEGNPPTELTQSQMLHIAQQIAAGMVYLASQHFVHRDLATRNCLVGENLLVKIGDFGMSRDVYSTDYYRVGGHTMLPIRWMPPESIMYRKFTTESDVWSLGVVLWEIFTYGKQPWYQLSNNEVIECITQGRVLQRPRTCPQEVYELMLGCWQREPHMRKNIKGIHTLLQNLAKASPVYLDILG
Sequence of NT-3 growth factor receptor (Homo sapiens) (Q16288 32-839 limits assumed): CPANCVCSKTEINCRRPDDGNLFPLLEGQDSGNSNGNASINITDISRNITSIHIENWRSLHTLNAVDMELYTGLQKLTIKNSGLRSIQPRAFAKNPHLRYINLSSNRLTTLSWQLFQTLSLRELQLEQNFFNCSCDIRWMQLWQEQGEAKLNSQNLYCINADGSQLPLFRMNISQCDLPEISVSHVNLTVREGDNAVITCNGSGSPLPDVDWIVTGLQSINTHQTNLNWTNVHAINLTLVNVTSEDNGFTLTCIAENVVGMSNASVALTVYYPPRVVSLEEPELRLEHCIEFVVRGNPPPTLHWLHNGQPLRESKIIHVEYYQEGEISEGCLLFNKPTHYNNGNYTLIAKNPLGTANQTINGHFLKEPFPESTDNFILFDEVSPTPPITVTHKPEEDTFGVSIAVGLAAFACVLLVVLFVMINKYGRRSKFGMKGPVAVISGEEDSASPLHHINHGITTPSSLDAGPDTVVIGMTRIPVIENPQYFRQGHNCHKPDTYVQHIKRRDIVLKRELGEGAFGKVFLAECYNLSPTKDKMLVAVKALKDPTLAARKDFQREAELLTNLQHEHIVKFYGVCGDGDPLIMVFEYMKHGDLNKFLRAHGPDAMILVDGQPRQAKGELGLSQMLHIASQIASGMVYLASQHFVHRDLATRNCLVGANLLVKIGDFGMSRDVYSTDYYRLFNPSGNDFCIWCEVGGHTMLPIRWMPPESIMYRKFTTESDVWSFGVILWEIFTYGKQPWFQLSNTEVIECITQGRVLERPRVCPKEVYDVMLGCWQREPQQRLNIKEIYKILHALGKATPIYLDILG
Sequence of High affinity nerve growth factor receptor (Homo sapiens) (P04629 33-796 limits assumed): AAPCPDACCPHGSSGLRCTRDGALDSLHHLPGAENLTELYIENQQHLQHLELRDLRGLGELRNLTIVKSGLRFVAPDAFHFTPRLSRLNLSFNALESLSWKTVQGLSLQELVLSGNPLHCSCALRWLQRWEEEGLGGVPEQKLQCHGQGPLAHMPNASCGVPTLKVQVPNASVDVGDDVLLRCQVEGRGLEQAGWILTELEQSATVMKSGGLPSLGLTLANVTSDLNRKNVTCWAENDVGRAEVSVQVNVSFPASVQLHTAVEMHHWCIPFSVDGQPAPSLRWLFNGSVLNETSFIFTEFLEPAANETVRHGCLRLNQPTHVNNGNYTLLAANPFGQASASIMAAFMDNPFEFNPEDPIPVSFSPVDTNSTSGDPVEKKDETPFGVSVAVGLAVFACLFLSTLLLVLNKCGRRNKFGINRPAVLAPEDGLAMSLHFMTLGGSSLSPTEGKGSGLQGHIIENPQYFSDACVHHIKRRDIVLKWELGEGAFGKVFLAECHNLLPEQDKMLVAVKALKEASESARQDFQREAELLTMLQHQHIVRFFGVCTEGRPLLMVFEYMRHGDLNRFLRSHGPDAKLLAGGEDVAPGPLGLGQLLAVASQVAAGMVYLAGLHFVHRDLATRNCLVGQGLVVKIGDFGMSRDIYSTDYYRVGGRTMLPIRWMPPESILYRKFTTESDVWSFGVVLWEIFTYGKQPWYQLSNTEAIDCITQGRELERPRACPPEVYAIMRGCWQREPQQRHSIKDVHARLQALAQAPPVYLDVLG

For `COc1ccc(-c2oc3ncnc(N)c3c2-c2ccc(NC(=O)Nc3cc(C(F)(F)F)ccc3F)cc2)cc1`, the inhibition (as a rule, the drop in the measured response relative to a control, in per cent) came out at 98.4% in [1]; 88.4% in assay [2]; 101% in assay [3]; 87.2% in assay [4]; 98.5% in [5]; 3.68% in assay [6]. The inhibition was 8.48% in [7]; -5.26% in assay [8]; 14.6% in assay [9]; 1.73% in assay [10]; 49.5% in [11]; 8.53% in [12]. Moreover, the inhibition stood at 46.2% in assay [13]; 3.56% in [14]; 76.2% in assay [15]; 49.5% in assay [16]; 91.3% in assay [17]; 8.42% in [18]. In addition, the figures for the inhibition in assay [19] and in [20] were 47.2% and 5.29%, respectively.
For `COc1ccc2[nH]c3c4[nH]c5ccc(OC)cc5c4c4c(c3c2c1)C(=O)NC4=O`, the inhibition in assay [1] came to 16.6%; in assay [2] it was 7.79%; in assay [3], 33.9%; in assay [4], 8.83%; in assay [5], 41.5%; in [6], 2.51%. Also, the inhibition in assay [7] is 14.6%; in [8], -2.11%; in assay [9], 34.6%; in assay [10], 7.28%; in assay [11], 68.8%; in assay [12], 20.7%. The inhibition in assay [13] was determined as 66.9%; in assay [14] it was 12.4%; in [15] it was 86.8%; in [16] it was 9.72%; in [17] it was 40.2%; in assay [18], 2.06%. In addition, the inhibition stood at 12.1% in [19] and 84.6% in assay [20].
As for `CC(=O)NCc1cccc(C#Cc2cncnc2Nc2ccc(OCc3cccc(F)c3)c(Cl)c2)c1`, the inhibition in assay [1] was 1.37%; in [2], 0.64%; in [3], 2.98%; in assay [4], 0.24%; in [5] it was 4.11%; in assay [6], 2.29%. In addition, the inhibition in [7] was -2.24%; in assay [8], 0.84%; in assay [9], -8.1%; in assay [10] it was 1.59%; in assay [11] it was 5.66%; in assay [12], 1.99%. In addition, the inhibition in assay [13] is 6.3%; in assay [14] it was 1%; in assay [15] it was -2.37%; in assay [16], 0.67%; in assay [17], 8.18%; in assay [18] it was 0.67%. Also, the inhibition in assay [19] turned out to be 3.21%; in [20], 2.6%.
Regarding `[O-][S+]1CCN(Cc2ccc(-c3ccc4ncnc(Nc5ccc(OCc6cccc(F)c6)c(Cl)c5)c4c3)o2)CC1`, the inhibition in [1] is 3.26%; in assay [2], 3.51%; in [3] it was 2.84%; in [4], 2.99%; in [5] it was 3.32%; in assay [6], -0.35%. The inhibition in [7] is 5.13%; in [8], -1.86%; in assay [9] it was 13.9%; in [10], 4.7%; in [11], 4.74%; in assay [12], 4.97%. The inhibition stood at 9.46% in [13]; 0.94% in assay [14]; 6.06% in assay [15]; 9.61% in [16]; 15.9% in [17]; 1.81% in [18]. Moreover, the inhibition in assay [19] came out at 5.19%; in assay [20], 7.46%.
Consider `CS(=O)(=O)CCNCc1ccc(-c2ccc3ncnc(Nc4ccc(OCc5ccccc5)c(C(F)(F)F)c4)c3c2)o1`, for which the inhibition was -0.59% in assay [1]; 2.63% in [2]; 2.63% in [3]; 2.74% in assay [4]; 1.42% in assay [5]; -2.21% in assay [6]. Also, the inhibition in [7] was 4.38%; in assay [8] it was -7.44%; in [9], 9.83%; in [10], 2.91%; in assay [11], 2.77%; in assay [12], 1.73%. Further, the inhibition is 3.4% in assay [13]; -0.38% in assay [14]; 2.61% in [15]; 5.07% in assay [16]; 8.24% in assay [17]; 0.85% in assay [18]. Also, the inhibition turned out to be 1.46% in [19] and 2.98% in assay [20].
On to `NS(=O)(=O)c1ccc(N/N=C2\C(=O)Nc3ccc4ncccc4c32)cc1`, for which the inhibition in assay [1] was determined as 50.4%; in [2], 21.5%; in assay [3] it was 72%; in [4] it was 26.7%; in [5] it was 78.5%; in assay [6], 5.15%. Moreover, the inhibition in assay [7] worked out at 26.9%; in [8], 7.29%; in assay [9] it was 67.6%; in [10] it was 27.3%; in assay [11] it was 91.8%; in [12], 20%. Moreover, the inhibition in assay [13] came out at 67.9%; in [14], 15.8%; in assay [15] it was 91.9%; in [16], 4.44%; in assay [17], 13.1%; in assay [18] it was 11.7%. For the same molecule, the inhibition in assay [19] was determined as 49.8%; in assay [20], 44.4%.
Consider `N#Cc1c(NC(=O)CN2CCOCC2)sc2c1CCCC2`, for which the inhibition amounted to 0.84% in [1]; 2.29% in assay [2]; 4.03% in [3]; 2.17% in [4]; 2.8% in assay [5]; 2.2% in [6]. In addition, the inhibition is 3.56% in assay [7]; -1.25% in assay [8]; 12.8% in [9]; 2.73% in [10]; 8.53% in assay [11]; 4.66% in [12]. Moreover, the inhibition in assay [13] is 10.7%; in assay [14], 2.31%; in assay [15], -1.84%; in assay [16], 5.94%; in [17] it was 6.99%; in assay [18], 1.71%. Moreover, the inhibition in assay [19] turned out to be 2.67%; in [20], 10.5%.
